# L3MBTL1 block – L3MBTL1 (human) inhibition | AlphaScreen L3MBTL1–H3K9me1 peptide binding | 0.66% of 230,000 active | Potency, µM (top dose mostly 57.1 µM), inactives show at the highest dose activity, negative = inhibition, actives largely listed as inhibitors; also: potency is read from the fitted curve at half-maximal effect; % is scaled to controls: 0 for no effect and ±100 for the full control effect; nearly all actives have a fitted effect of over 60% in size
# Target sequence (Q9Y468 whole entry, looked up): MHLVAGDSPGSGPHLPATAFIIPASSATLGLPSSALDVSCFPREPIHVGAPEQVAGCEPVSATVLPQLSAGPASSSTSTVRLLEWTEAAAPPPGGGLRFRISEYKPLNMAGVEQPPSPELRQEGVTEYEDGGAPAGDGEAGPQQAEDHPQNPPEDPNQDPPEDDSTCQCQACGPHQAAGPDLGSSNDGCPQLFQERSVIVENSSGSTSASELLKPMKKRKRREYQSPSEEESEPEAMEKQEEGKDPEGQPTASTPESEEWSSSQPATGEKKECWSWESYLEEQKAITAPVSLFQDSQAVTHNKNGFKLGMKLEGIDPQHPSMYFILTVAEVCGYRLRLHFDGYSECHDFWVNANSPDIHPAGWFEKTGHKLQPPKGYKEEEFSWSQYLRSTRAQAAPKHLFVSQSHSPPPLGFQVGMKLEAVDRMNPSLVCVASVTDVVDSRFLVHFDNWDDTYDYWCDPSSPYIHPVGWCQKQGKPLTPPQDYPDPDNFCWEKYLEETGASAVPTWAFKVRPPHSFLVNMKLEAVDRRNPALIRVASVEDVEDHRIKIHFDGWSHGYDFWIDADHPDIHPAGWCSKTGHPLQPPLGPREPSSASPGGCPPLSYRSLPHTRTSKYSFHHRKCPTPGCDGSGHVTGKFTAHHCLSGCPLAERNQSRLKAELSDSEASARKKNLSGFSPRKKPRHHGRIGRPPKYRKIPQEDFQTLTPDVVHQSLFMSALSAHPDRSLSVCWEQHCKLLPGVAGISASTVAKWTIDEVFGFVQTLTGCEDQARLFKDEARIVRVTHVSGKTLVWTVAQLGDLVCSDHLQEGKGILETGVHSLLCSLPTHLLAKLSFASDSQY
#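 AlphaScreen proximity signal between nickel-chelate acceptor and streptavidin donor beads (final 10 ug/mL) reports binding of 50 nM L3MBTL1 to 75 nM biotin-H3 K9me1 peptide; complex incubated with compounds 30 min at room temperature; cefsulodin titration as control.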
# HP1b binding inh – inhibitors of HP1-beta chromodomain binding to methylated histone tails; AlphaScreen HP1-beta / biotin-H3K9me3 peptide binding; Potency, µM (series often up to 114 µM), without a hit: at the highest dose activity change, negative = inhibition, hits mostly inhibitors; 0.56% of 390,000 active; AID 540317; also: potency is read from the fitted curve at half-maximal effect; nearly all actives have a fitted effect of over 70% in size
#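 Compound inhibition of the preformed complex between 50 nM HP1-beta and 50 nM biotinylated H3K9me3 peptide was read by AlphaScreen. Buffer was PBS pH 7.4 with 0.01% Tween-20. Incubations ran 30 min at room temperature, with 10 ug/mL donor/acceptor beads.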
# G9a block – inhibitors of human histone lysine methyltransferase G9a. Potency, µM (series often up to 102 µM), inactives show at the highest dose activity, negative = inhibition, most hits filed as inhibitors. Q96KQ7. G9a H3K9 monomethylation, AlphaScreen, 2 h. 8.8% of 350,000 active; also: potency is read from the fitted curve at half-maximal effect; % is scaled to controls: 0 for no effect and ±100 for the full control effect; nearly all actives have a fitted effect of over 75% in size
#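 Compounds were preincubated with 20 nM G9a for 15 min, after which biotinylated H3K9 peptide (500 nM) and SAM (20 uM) started a 2 h room-temperature reaction. Monomethylated product was quantified by antibody-based AlphaScreen chemiluminescence.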
# PI5P4K alpha inh – inhibitors of human PI5P4K alpha; AID 652105; max response, %; 1.2% of 330,000 active; P48426; PI5P4Kalpha enzyme, ADP-Glo luminescence, 60 min; active compounds read low; active = max response of -50% or lower; inconclusive = between -30% and -50%; inactive = -30% or higher; also: value at the top dose of about 77 µM; % is scaled to controls: 0 for no effect and ±100 for the full control effect
#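 Compounds were pin-transferred onto PI5P4Kalpha and substrate in HEPES pH 7.4 buffer with EGTA, CHAPS and 5% DMSO. ATP (5 microM final) started the reaction, which ran 60 minutes at room temperature before ADP-Glo detection.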
# BAZ2B inh – blocks human BAZ2B. Potency, µM (series often up to 114 µM), inactives show at the top dose activity change, negative = inhibition, usual class: inhibitors. AID 504333. 4.4% of 360,000 active. AlphaScreen BAZ2B-H3K14Ac peptide displacement; also: potency is read from the fitted curve at half-maximal effect; % is scaled to controls: 0 for no effect and ±100 for the full control effect; nearly all actives have a fitted effect of over 60% in size
#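 AlphaScreen displacement: compounds (up to 110uM) incubated 30 min at room temperature with a preformed 50 nM BAZ2B/50 nM biotinylated H3K14Ac peptide complex in PBS pH 7.4 with Tween-20. Donor and acceptor beads at 10 ug/mL final added, 20 min light-protected before reading.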
# JMJD2A Tudor inh – JMJD2A Tudor domain (human) inhibition; AID 504339; AlphaScreen JMJD2A-Tudor / H3K4me3 peptide binding; Potency, µM (doses to about 114 µM), inactives show top-dose activity change, negative = inhibition, most hits filed as inhibitors; 4.4% of 390,000 active; also: potency is read from the fitted curve at half-maximal effect; % is scaled to controls: 0 for no effect and ±100 for the full control effect; nearly all actives have a fitted effect of over 50% in size
# An asterisk follows results filed as active; ? = inconclusive; . = no result given; [ ] = remark or other dose. A selection: hits, their analogues and other compounds. The true share with any hit is near 11%. Unless noted, calls follow the shape of the dose curve; as a rule, active = well fitted inhibition curve with a large enough effect; inconclusive = small, poorly fitted or top-dose-only effect; inactive = no such curve, though single readings can be large or run the other way.
SMILES,L3MBTL1 block,HP1b binding inh,G9a block,PI5P4K alpha inh,BAZ2B inh,JMJD2A Tudor inh
COc1ccc(CCN(C)CC(O)COc2ccc(C(C)=O)cc2OC)cc1OC (stereo unspecified),.,79µM*,28µM*,1,-30%,28µM*
CC1(C)CC(N=C2C([N+](=O)[O-])=CC=C3C2=NC2(CCCCC2)N3O)CC(C)(C)N1,-28%,-10%,.,-1,-35%,-12%
Cc1ccc(C(=O)NCCCNCCCN(C)C)cn1,.,-2%,?,.,?,50µM*
c1ccc(-c2cccs2)nc1,-2%,0%,31%,-2,7%,-5%
COc1cc(OC)c(NC(=O)Nc2nnc(N(C)C3CCCCC3)s2)cc1Cl,.,28%,?,.,0%,-5%
Brc1ccc(OCCCN2CCOCC2)cc1,.,?,28µM*,7,?,4.5µM*
CCCCCCCc1nc2sc3c(c2c(=O)n1N)CC(C)(C)OC3,13%,23%,-9%,7,0%,5%
CC1=NN(c2ccc(Cl)cc2)C(=O)/C1=C\c1cccn1-c1ccc(S(N)(=O)=O)cc1,?,?,10µM*,-1,10µM*,22µM*
COc1ccc(S(=O)(=O)NC2(C(F)(F)F)NC(=O)N(CCc3ccccc3)C2=O)cc1 (stereo unspecified),.,35%,45µM*,6,-13%,0%
CNS(=O)(=O)c1cn(CC(=O)N2CCN(c3ccccc3OC)CC2)cc1S(=O)(=O)NC,.,24%,-21%[59 µM],.,-11%,-5%
O=C(NNc1ccc([N+](=O)[O-])cc1)Nc1ccccc1,2%,?,?,1,-27%,-30%
C=CCN=C1NN=C(c2ccc3c(c2)OCCO3)CS1,-10%,-4%,40µM*,-2,-35%,-34%
Cc1cc(N2C(=O)C(O)=C(C(=O)c3cc4ccccc4o3)C2c2cccc(Cl)c2)no1 (stereo unspecified),.,-11%[57 µM],40µM*,-81*,-25%,?
O=C(CN(C1CCCCC1)S(=O)(=O)c1ccc(F)cc1)NCC1CCCO1 (stereo unspecified),.,?,.,-13,.,25µM*
O=C(C[N+]12CC[N+](CC(=O)c3ccc(F)cc3)(CC1)CC2)c1ccc(F)cc1,.,27%,-6%,-5,9%,-2%
Nc1cccn2c(-c3ccc(Cl)cc3)cnc12,-4%,?,50µM*,-21,50µM*,-5%[11.4 µM]
C=CCn1c(-c2cnn(-c3ccccc3)c2N)n[nH]c1=S,1%,6%,7.9µM*,7,-21%,4µM*
O=C(CCSc1nc2ccccc2o1)N1CCOCC1,-6%,40%,14µM*,-11,-8%,-9%
COc1ccc(CN2CCC(C(=O)Nc3ccc(Oc4cccnc4)cc3)CC2)cc1,.,4%,35µM*,2,-28%,-16%
CCc1ccc2ncc3c(-c4ccccc4)nn(-c4ccccc4)c3c2c1,.,4%,2%[59 µM],.,.,-12%
COc1cc(/C=C/C(=O)O)cc(Br)c1O,.,28%,20%[12.7 µM],-18,?,-4%
CC(C)Oc1ccc(Cc2cnc(=S)[nH]c2N)cc1,2%,40%,50µM*,-18,-18%,-15%
O=C(O)c1ccc(CSc2nc3ccccc3c(=O)n2-c2ccccc2)cc1,-2%,49%,7%,-1,-19%,5%
Cn1c(=O)c2cc(S(=O)(=O)NCCC(=O)N3CC=C(c4ccccc4)CC3)ccc2n(C)c1=O,-3%,29%,-23%,.,-25%,-5%
CC1(C)CC(=O)C(CC2=C(O)CC(C)(C)CC2=O)=C(O)C1,1%,40%,4.5µM*,.,7%,-16%
SMILES,L3MBTL1 block,HP1b binding inh,G9a block,PI5P4K alpha inh,BAZ2B inh,JMJD2A Tudor inh
COc1ccc(CCN(C)CCC(=O)Nc2ccc(C)cc2)cc1OC,1%,17%,-50%[59 µM],1,3%,-28%
O=C(CCCN1C(=O)/C(=C/c2cccc(Br)c2)SC1=S)Nc1ccccn1,-10%,8.9µM*,?,-1,?,?
COc1ccc2oc(=O)cc(CN3CCN(C(=O)c4ccccc4)CC3)c2c1,.,15%,?,.,-4%,-4%
Cc1ccc(CNC(=O)c2nn(-c3ccc(Cl)cc3)nc2CO)cc1,.,-6%,0%[59 µM],.,0%,-19%
CC(=O)N1CCCc2cc(S(=O)(=O)Nc3ccc4c(c3)OCO4)ccc21,-2%,10%,50µM*,1,-4%,-21%
CCCOc1ccc(C(=O)CCNC(Cc2c[nH]c3ccccc23)C(=O)O)cc1 (stereo unspecified),.,44%,7.9µM*,-6,-20%,-8%
COc1ccc(-n2nc(C(=O)NCCc3ccc(OC)c(OC)c3)c3c4ccccc4n(C)c3c2=O)cc1Cl,.,29%,3%[59 µM],.,.,-10%
COc1ncc2nc(-c3cccs3)c(=O)n(-c3ccccc3)c2n1,.,.,-3%[12.7 µM],.,.,.
CCc1ccc(-n2nc3ccc(NC(=O)COc4ccc(OC)cc4)cc3n2)cc1,.,13%,-6%[59 µM],.,-1%,-10%
COc1ccc2c(c1)Cc1sc(NC(C)=O)nc1-2,4%[11.4 µM],16%,-27%[12.7 µM],.,-31%,-25%
OCCCN1CCN(CCOc2ccccc2-c2ccccc2)CC1,2%,38%,22%[59 µM],-2,3%,-20%
CCC(CC)NCc1ccc2c(c1)c1ccccc1n2CC,40%,?,-119%[12.7 µM],?,45µM*,20µM*
CC1Cc2cc(S(=O)(=O)CCC(=O)Nc3ccc(Cl)cc3F)ccc2N1C(=O)C1CC1 (stereo unspecified),.,8%,-8%[59 µM],.,-18%,-12%
CCOC(=O)c1c(C)[nH]c(C)c1S(=O)(=O)N1CCCC(C(=O)Nc2ccccc2OCC)C1 (stereo unspecified),.,34%,-20%[59 µM],.,?,-19%
COc1ccc(N2CCN(C(CNC(=O)CC(C)C)c3ccc4c(c3)OCO4)CC2)cc1 (stereo unspecified),.,3%[57 µM],11µM*,.,-24%,?
COc1ccc(/C(C)=N/Nc2cccc(C(=O)O)c2)cc1OC,-15%,31%,1.4µM*,-13,?,-19%
O=C(Nc1cccc(F)c1)N1CC[C@@]2(CCCN(C(=O)c3csnn3)C2)C1,.,.,0%[12.7 µM],.,.,.
Oc1ccc(Br)cc1C1C=C(c2ccc3c(c2)OCO3)NC(c2ccc(Br)cc2)N1 (stereo unspecified),.,15%[57 µM],.,.,.,-6%[57.1 µM]

# Bioassay records: PubChem BioAssay, National Center for Advancing Translational Sciences (NCATS)
